Read-outs that look alike come from different tables or passages of the source.
Tests used:
Set-up in all cases: species or system human, MV4-11 + K-562 + COLO205 + SK-N-BE2 + OVCAR-8
MAP3K1 = settings: read-out: apparent Kd; compound concentrations:100 nM and 1000 nM (sheet 'Samples'); n = 1
IKBKE = settings: read-out: apparent Kd, compound concentrations: 100 nM and 1000 nM (sheet 'Samples'), n = 1
MELK = settings: read-out: apparent Kd; compound concentrations: 100 nM and 1000 nM (sheet 'Samples'), CATDS: 9.6320632964756892E-3; n = 1
CDK6 = settings: read-out: apparent Kd, n = 1
CSNK1E = settings: read-out: apparent Kd; compound concentrations:100 nM and 1000 nM (sheet 'Samples'); n = 1
PIK3C3 = settings: read-out: apparent Kd; compound concentrations:100 nM and 1000 nM (sheet 'Samples'); n = 1
PIP4K2C = settings: read-out: apparent Kd; compound concentrations:100 nM and 1000 nM (sheet 'Samples'); n = 1
FER = settings: read-out: apparent Kd, n = 1
RPS6KA6 = settings: read-out: apparent Kd, n = 1
PAK4 = settings: read-out: apparent Kd; compound concentrations:100 nM and 1000 nM (sheet 'Samples'); n = 1
ATM = settings: read-out: apparent Kd; compound concentrations:100 nM and 1000 nM (sheet 'Samples'); n = 1
ULK1 = settings: read-out: apparent Kd; compound concentrations:100 nM and 1000 nM (sheet 'Samples'); n = 1
CSNK1G1 = settings: read-out: apparent Kd; compound concentrations:100 nM and 1000 nM (sheet 'Samples'); n = 1
MAP4K2 = settings: read-out: apparent Kd, n = 1
GRK6 = settings: read-out: apparent Kd; compound concentrations:100 nM and 1000 nM (sheet 'Samples'); n = 1
PRKX;PRKY = settings: read-out: apparent Kd; compound concentrations: 100 nM and 1000 nM (sheet 'Samples'), CATDS: 3.2948163641369002E-2; n = 1
STRADA = settings: read-out: apparent Kd, n = 1
ILK = settings: read-out: apparent Kd, n = 1
VDAC3 = settings: read-out: apparent Kd, n = 1
[1] = compound concentrations:100 nM and 1000 nM (sheet 'Samples')

COc1cc2ncn(-c3cc(OCc4cccs4)c(C(N)=O)s3)c2cc1OC [GSK312948A]
potency estimated from few doses (MAP3K1): 1470 nM

CNC(=O)c1ccccc1Nc1nc(Nc2cccc(CS(C)(=O)=O)c2)ncc1C.O=CO [GSK1520489A]
potency estimated from few doses (IKBKE; CATDS: 1.0336564492146301E-2): 1110 nM
potency estimated from few doses (MELK): 1610 nM

N#Cc1cccc(Nc2nccc(-c3cnn4ncccc34)n2)c1 [GW778894X]
potency estimated from few doses (CDK6; [1]): 1970 nM
potency estimated from few doses (CSNK1E): 314 nM
potency estimated from few doses (PIK3C3): 994 nM
potency estimated from few doses (PIP4K2C): 113 nM

CN(C)Cc1ccc(-c2ccc3c(Nc4ccc(Oc5ccccn5)cc4)ccnc3c2)o1 [GW567148X]
potency estimated from few doses (FER; compound concentrations: 100 nM and 1000 nM (sheet 'Samples'), CATDS: 2.46743192274099E-2): 568 nM
potency estimated from few doses (RPS6KA6; compound concentrations: 100 nM and 1000 nM (sheet 'Samples'), CATDS: 2.11191304038983E-2): 847 nM

COc1cc2ncn(-c3cc(OCCCc4ccccc4)c(C(N)=O)s3)c2cc1OC [GSK205189A]
potency estimated from few doses (FER; [1]): 55.1 nM
potency estimated from few doses (PAK4): 1350 nM
potency estimated from few doses (RPS6KA6; [1]): 907 nM

Cl.Cn1c(=O)c(Cc2ccc(F)cc2F)cc2cnc(NC3CCOCC3)nc21 [RO3308757-001]
potency estimated from few doses (ATM): 247 nM
potency estimated from few doses (FER; [1]): 302 nM
potency estimated from few doses (PAK4): 1650 nM
potency estimated from few doses (RPS6KA6; [1]): 599 nM
potency estimated from few doses (ULK1): 1550 nM

CC(=O)c1c(-c2ccncc2)[nH]c(-c2ccncc2)c1C [GW493036X]
potency estimated from few doses (CSNK1G1): 717 nM

CNc1nccc(-c2c(-c3ccc(F)cc3)ncn2C2CCN(C)CC2)n1 [SB-222903]
potency estimated from few doses (ATM): 80.7 nM
potency estimated from few doses (CSNK1E): 41.6 nM

Nc1nc(N)c2nc(-c3ccccc3)[nH]c2n1 [SKF-12778]
potency estimated from few doses (CSNK1G1): 924 nM

Cn1cc(-c2ccc3c(c2)CCN3C(=O)Cc2cc(F)cc(C(F)(F)F)c2)c2c(N)ncnc21 [GSK2635225A]
potency estimated from few doses (IKBKE; CATDS: 0.14106315772238301): 1220 nM

Nc1ncc(-c2cn[nH]c2)c2scc(-c3ccc4c(c3)CCN4C(=O)Cc3ccccc3)c12 [GSK2593067A]
potency estimated from few doses (MAP4K2; compound concentrations: 100 nM and 1000 nM (sheet 'Samples'), CATDS: 0.15564611372576101): 200 nM

COc1cc2ncn(-c3cc(OCc4sccc4Cl)c(C(N)=O)s3)c2cc1OC [GSK448459A]
potency estimated from few doses (MAP3K1): 511 nM
potency estimated from few doses (MAP4K2; [1]): 827 nM

NC(=O)c1cccnc1COc1cc(-c2ccc(N3CCOCC3)nc2)cc2ncccc12 [BI01125081]
potency estimated from few doses (GRK6): 1700 nM
potency estimated from few doses (PIK3C3): 1260 nM

COc1ccc(C2=C(c3cn(C)c4ccccc34)C(=O)NC2=O)cc1OC [RO3206363-000]
potency estimated from few doses (PRKX;PRKY): 1620 nM
potency estimated from few doses (STRADA; compound concentrations: 100 nM and 1000 nM (sheet 'Samples'), CATDS: 3.11031335260477E-2): 2050 nM

Clc1ccc(-c2nn3ncccc3c2-c2ccnc(Nc3ccccc3)n2)cc1 [GW829055X]
potency estimated from few doses (ILK; compound concentrations: 100 nM and 1000 nM (sheet 'Samples'), CATDS: 5.2015680047351402E-2): 690 nM
potency estimated from few doses (VDAC3; compound concentrations: 100 nM and 1000 nM (sheet 'Samples'), CATDS: 4.3121960870331599E-2): 997 nM

Nc1c(C(=O)c2ccccc2)cnn1-c1ccc(F)cc1 [RO1151246-000]
potency estimated from few doses (CDK6; [1]): 2120 nM
potency estimated from few doses (STRADA; [1]): 1830 nM

Fc1ccc(-c2ncn(C3CCNCC3)c2-c2ccnc(Oc3ccc4c(c3)OCO4)n2)cc1 [SB-250715]
potency estimated from few doses (CSNK1E): 811 nM
potency estimated from few doses (VDAC3; [1]): 834 nM

Fc1cccc(COc2ccc(Nc3ncncc3C#Cc3ccccc3)cc2Cl)c1 [GW651576X]
potency estimated from few doses (ILK; compound concentrations: 100 nM and 1000 nM (sheet 'Samples'), CATDS: 6.7664406837509503E-2): 1010 nM

CCCN1CCC(Oc2cc(Nc3nc(Nc4cccc(F)c4C(N)=O)c4cc[nH]c4n3)c(OC)cc2Cl)CC1 [GSK1713088A]
potency estimated from few doses (CDK6; compound concentrations: 100 nM and 1000 nM (sheet 'Samples'), CATDS: 0.18030383020801999): 2000 nM

Cc1ccc(-n2nc(C(C)(C)C)cc2NC(=O)Nc2ccc(OCCN3CCOCC3)cc2)cc1 [BIRB0876BS]
potency estimated from few doses (GRK6): 2170 nM
potency estimated from few doses (ILK; [1]): 1870 nM

COc1cc2ncn(-c3cc(O[C@H](C)c4ccccc4Cl)c(C(N)=O)s3)c2cc1OC [GSK237701A]
potency estimated from few doses (MAP3K1): 398 nM
